In PubChem BioAssay AID624330 (Southern Research Specialized Biocontainment Screening …, 2012):
The whole screen tested about 340,000 compounds, of which about 2,100 (0.62%) were called active.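 The calls were made as follows: active = first-screen hits whose inhibition reached a set limit at any dose in the follow-up dose series; inconclusive = inhibition above the set first-screen limit but never retested; inactive = the rest.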 The list is a sample of the results. Results with a measured potency or affinity are listed apart.

biological target: Rac GTPase-activating protein 1 (Homo sapiens) (UniProt Q9H0H5); experiment: MgcRacGAP GTPase-activating activity inhibitors, confirmation, biochemical, ADP Hunter fluorescence, primary and confirmatory (AID 624330); details: MgcRacGAP-stimulated Rac1 GTP hydrolysis, at 30 µM, stronger effect = higher value, GST-tagged Rac1 F28L mutant substrate;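 also: fluorescence reports GDP produced by GAP-driven GTP hydrolysis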
Sequence (Q9H0H5 whole entry, looked up): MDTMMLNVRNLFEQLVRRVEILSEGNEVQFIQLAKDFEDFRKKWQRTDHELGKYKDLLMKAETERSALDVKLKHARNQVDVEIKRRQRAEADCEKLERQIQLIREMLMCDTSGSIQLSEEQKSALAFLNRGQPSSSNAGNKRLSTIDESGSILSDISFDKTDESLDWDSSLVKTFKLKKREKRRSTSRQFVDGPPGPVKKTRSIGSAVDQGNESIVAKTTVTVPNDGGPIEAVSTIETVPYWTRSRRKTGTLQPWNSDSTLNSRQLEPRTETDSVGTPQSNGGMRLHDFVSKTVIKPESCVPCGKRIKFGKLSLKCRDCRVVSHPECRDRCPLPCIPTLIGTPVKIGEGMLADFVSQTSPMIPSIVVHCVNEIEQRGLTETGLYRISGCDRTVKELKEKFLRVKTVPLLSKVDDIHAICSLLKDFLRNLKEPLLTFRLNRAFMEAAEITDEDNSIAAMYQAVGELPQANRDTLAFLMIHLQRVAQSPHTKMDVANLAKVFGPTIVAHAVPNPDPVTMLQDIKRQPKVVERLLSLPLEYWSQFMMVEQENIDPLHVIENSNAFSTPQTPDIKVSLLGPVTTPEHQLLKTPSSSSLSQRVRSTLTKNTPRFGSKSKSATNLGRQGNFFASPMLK

Row | SMILES | inhibition
1 | O=C(NNC(=O)c1ccc([N+](=O)[O-])cc1)NC1CCCCC1 | 1.53% (inactive)
2 | CCCC1NC(=O)c2cccnc2-n2c1nc1ccc(Cl)cc1c2=O (stereo unspecified) | 13.8% (inactive)
3 | Cc1ccc(C)c(-n2nnc3ccccc3c2=O)c1 | 2.95% (inactive)
4 | Cc1ccc(-n2c(C)cc(=O)cc2C)c(C)c1 | 6.02% (inactive)
5 | Cc1ccc(C)c(N2CC(=O)N(c3cc(C)ccc3C)CC2=O)c1 | 1.32% (inactive)
6 | Cc1ccc(N2C(=O)CCC2=O)c(C)c1 | 4.77% (inactive)
7 | COc1ccccc1NC(=O)C(C)n1cnc2c(oc3nc4c(cc32)CCCC4)c1=O (stereo unspecified) | -4.17% (inactive)
8 | COc1ccc(/C=C2/CCCC(C(=O)C(F)(F)F)=C2O)cc1OC | 6.67% (inactive)
9 | CCOC(=O)C(=O)Nc1cc([N+](=O)[O-])ccc1C | 0.69% (inactive)
10 | COc1cc(C(=O)NCCCc2ccccc2)cc(OC)c1OC | 5.75% (inactive)
11 | Cc1ccc(-c2n[nH]c(=S)n2C)cc1 | 14.7% (inactive)
12 | Cc1ccc(-c2cn3c(=S)[nH]nc3s2)cc1 | 22.2% (inactive)
13 | Cc1cc(CSc2ccccc2C(=O)O)on1 | -2.15% (inactive)
14 | C/C(=N/NC(=O)c1ccc(-c2ccccc2)cc1)c1cc(O)cc(O)c1 | 14.9% (inactive)
15 | CC(=O)Nc1cc(S(=O)(=O)Nc2ccc(C)cc2)c(C)cc1C | 11.6% (inactive)
16 | Cc1cc(C(=O)CCC(=O)N(C)CC(=O)Nc2c(Cl)cccc2Cl)c(C)s1 | 1.85% (inactive)
17 | C/C(=N\NS(=O)(=O)c1ccc(Cl)c([N+](=O)[O-])c1)c1cc2ccccc2o1 | 10.9% (inactive)
18 | CC(=O)c1ccc2c(c1)C1C=CCC1C(c1ccncc1)N2 (stereo unspecified) | 13% (inactive)
19 | O=C(O)c1ccc2c(c1)C1C=CCC1C(c1ccncc1)N2 (stereo unspecified) | 9.53% (inactive)
20 | CCOC(=O)c1ccc2c(c1)C1C=CCC1C(C(=O)OCC)N2 (stereo unspecified) | 12.1% (inactive)
21 | CCOC(=O)C1Nc2ccc(C)cc2C2C=CCC12 (stereo unspecified) | 10.5% (inactive)
22 | O=C(C[C@H]1C(=O)N(CCc2ccccc2)C[C@@H]1Cc1ccccc1)Nc1ccc(Br)cc1 | 12.8% (inactive)
23 | C[C@H]1c2cccc(O)c2C(O)=C2C(=O)[C@]3(O)C(O)=C(C(N)=O)C(=O)[C@@H](N(C)C)[C@@H]3[C@@H](O)[C@@H]21 | 8.18% (inactive)

Row | SMILES | inhibition
24 | C[C@H]1c2cccc(O)c2C(O)=C2C(=O)C3(O)C(O)=C(C(N)=O)C(=O)[C@@H](N(C)C)[C@@H]3[C@@H](O)[C@@H]21 (stereo partly specified) | 1.02% (inactive)
25 | C[C@H]1c2cccc(O)c2C(O)=C2C(=O)[C@]3(O)C(O)=C(C(N)=O)C(=O)[C@@H](N(C)C)C3[C@@H](O)C21 (stereo partly specified) | 2.79% (inactive)
26 | C=C1c2cccc(O)c2C(=O)C2C(=O)[C@]3(O)C(=O)C(C(N)=O)C(=O)[C@@H](N(C)C)[C@@H]3[C@@H](O)[C@H]12 (stereo partly specified) | 73.9% (inactive)
27 | CN(C)c1ccc(O)c2c1CC1CC3C(N(C)C)C(=O)C(C(N)=O)=C(O)[C@@]3(O)C(=O)C1=C2O (stereo partly specified) | 9.88% (inactive)
28 | CN(C)c1ccc(O)c2c1CC1CC3[C@@H](N(C)C)C(=O)C(C(N)=O)C(=O)[C@]3(O)C(=O)C1C2=O (stereo partly specified) | 15.3% (inactive)
29 | CC(=O)Nc1ccc(-c2csc(NCCc3ccccc3)n2)cc1 | 9.25% (inactive)
30 | O=C1CN(C(=O)COC(=O)Cc2ccccc2F)c2ccccc2N1 | 3.02% (inactive)
31 | Nc1cc(S(=O)(=O)Nc2ccccc2Cl)ccc1N1CCCC1 | 11.5% (inactive)
32 | O=C(O)CSc1nnc(CNc2cccc(C(F)(F)F)c2)n1Cc1ccco1 | 10.8% (inactive)
33 | COC(=O)CCC(=O)NNC(=O)CCC(=O)Nc1cccc(Cl)c1C | 8.78% (inactive)
34 | COc1ccc(OC)c(-c2csc(NC(=O)CSc3ccc(Br)cc3)n2)c1 | 5.11% (inactive)
35 | CCn1c(=O)n(CC)c2cc(N3CCCC3)c(NC(=O)c3ccc(F)cc3)cc21 | 17% (inactive)
36 | CCn1c(=O)n(CC)c2cc(N3CCCC3)c(NC(=O)c3cccc(OC)c3)cc21 | 8.3% (inactive)
37 | COc1cccc(C(=O)Nc2cc3c(cc2N2CCOCC2)n(C)c(=O)n3C)c1 | -34.3% (inactive)
38 | CCn1c(=O)n(CC)c2cc(N3CCCC3)c(NC(=O)c3cccc(C)c3)cc21 | 11.6% (inactive)
39 | O=C(NCC(c1ccco1)N1CCCCC1)c1cccnc1 (stereo unspecified) | 0.38% (inactive)
40 | C/C(N)=C(/C#N)C(=O)CSc1nc2ccccc2n1CC(C)C | 8.8% (inactive)
41 | NC(=S)N=Nc1c(O)n(CC(=O)Nc2ccccc2)c2ccccc12 | -6.62% (inactive)
42 | COc1ccc(C(=O)Nc2c(N)nc(SCC(=O)N3CCC(C)CC3)[nH]c2=O)cc1 | 6.29% (inactive)
43 | N#Cc1ccsc1NC(=O)C1=COCCO1 | 10.4% (inactive)
44 | CN(C)c1ccc(CNCC2CCCO2)cc1 (stereo unspecified) | -6.93% (inactive)
45 | CN(C)c1ccc(C(=O)NCC2CCCO2)cc1 (stereo unspecified) | -9.43% (inactive)
46 | CN(CC(=O)Nc1cccc(S(=O)(=O)N2CCOCC2)c1)CC(=O)Nc1ccc(Cl)c(C(F)(F)F)c1 | 6.95% (inactive)

Row | SMILES | inhibition
47 | C/C(=N\O)C(C)(C)Nc1ccc(Cl)cc1 | 11.3% (inactive)
48 | CC(C)C(CO)NC(=O)CC(=O)NC(CO)C(C)C (stereo unspecified) | 5.27% (inactive)
49 | CN(C)c1ccc(C=NN2CCCCCC2)cc1 | -2.87% (inactive)
50 | CC1CCCC(C)N1/N=C/c1ccc(N(C)C)cc1 (stereo unspecified) | 9.58% (inactive)
51 | Cc1ccc(C(=O)N2CCN(c3ccc(N4CCOCC4)nn3)CC2)cc1C | 5.24% (inactive)
52 | CCOC(=O)Nc1sc(C)c(C)c1C(=O)OCC | -8.16% (inactive)
53 | CCOC(=O)c1c(NC(N)=O)sc(C)c1C | 1.42% (inactive)
54 | O=c1[nH]c2ccccc2n2c(-c3ccncc3)nnc12 | 6.75% (inactive)
55 | O=c1[nH]c2ccccc2n2c(C(F)(F)F)nnc12 | 5.97% (inactive)
56 | CC(=O)c1ccc(NC(=O)c2ccc3nc(C)sc3c2)cc1 | 5.73% (inactive)
57 | O=C(Nc1ccc(Cl)cc1)c1ccc2nsnc2c1 | -0.42% (inactive)
58 | COC(=O)c1ccc(NC(=O)c2ccc3nc(C)sc3c2)cc1 | -0.39% (inactive)
59 | COC(=O)c1ccc(NC(=O)c2ccc3nsnc3c2)cc1 | 2.71% (inactive)
60 | O=C(/C=C/c1ccc(Cl)c(Cl)c1)NCCCn1ccnc1 | 7.08% (inactive)
61 | CN1c2ccc(Cl)cc2C(=O)NC1c1ccc([N+](=O)[O-])s1 (stereo unspecified) | 11.4% (inactive)
62 | Cc1cccn2c(=O)c(C=NCc3ccccc3)c(NCCO)nc12 | 7.69% (inactive)
63 | C#CCOCCOCCOCCNc1nc(N2CCN(C(=O)[C@H](CCCCN)n3cc([C@@H](N)CO)nn3)CC2)nc(N2CCN(C(=O)[C@H](CCCCN)n3cc([C@@H](N)CC(C)C)nn3)CC2)n1 | 19.8% (inactive)
64 | C#CCOCCOCCOCCNc1nc(N2CCN(C(=O)C(Cc3cc4ccccc4[nH]3)n3cc(C(N)C(C)CC)nn3)CC2)nc(N2CCN(C(=O)C(Cc3cc4ccccc4[nH]3)n3cc(C(N)C(C)CC)nn3)CC2)n1 (stereo unspecified) | 4.22% (inactive)
65 | C#CCOCCOCCOCCNc1nc(N2CCN(C(=O)[C@H]([C@@H](C)CC)n3cc([C@@H](N)CC(C)C)nn3)CC2)nc(N2CCN(C(=O)[C@H](CCCCN)n3cc([C@@H](N)C(C)CC)nn3)CC2)n1 (stereo partly specified) | 19.8% (inactive)
66 | C#CCOCCOCCOCCNc1nc(N2CCOCC2)nc(N2CCN(C(=O)[C@H](CCCCN)n3cc([C@@H](N)CC(C)C)nn3)CC2)n1 | 11.6% (inactive)
67 | C#CCOCCOCCOCCNc1nc(N2CCN(C(=O)[C@H](CCCCN)n3cc(C(N)CC(C)C)nn3)CC2)nc(N2CCN(C(=O)[C@H](CCC(=O)O)n3cc(C(N)[C@H](C)CC)nn3)CC2)n1 (stereo partly specified) | 13.4% (inactive)
68 | C#CCOCCOCCOCCNc1nc(N2CCOCC2)nc(N2CCN(C(=O)[C@H](Cc3cc4ccccc4[nH]3)n3cc([C@@H](N)C(C)CC)nn3)CC2)n1 (stereo partly specified) | 13.4% (inactive)
69 | CC(OC(=O)c1cc(=O)[nH]c2ccccc12)C(=O)N1C(C)CCCC1C (stereo unspecified) | 3.29% (inactive)

Row | SMILES | inhibition
70 | COc1ccccc1Nc1nnc(SCc2cc(=O)n3cc(C)ccc3n2)s1 | 10.9% (inactive)
71 | Cc1cc(C)n2nc(SCc3nc4ccccc4[nH]3)nc2n1 | 3.82% (inactive)
72 | C/C=C\C=C/C(=O)Nc1cccc(C2=NOC3(C2)C[C@@H](C(N)=O)N(C(=O)COc2ccc(Cl)cc2)C3)c1 (stereo partly specified) | 7.01% (inactive)
73 | O=C(c1sc2ccccc2c1Cl)N1CCN(c2ncccn2)CC1 | 5.52% (inactive)
74 | Cc1nc(Nc2nc(CSc3ccc(Cl)cc3)cc(=O)[nH]2)nc2ccccc12 | 4.96% (inactive)
75 | O=C(COC(=O)C1CC(=O)N(c2ccccc2)C1)c1ccccc1 (stereo unspecified) | 4.11% (inactive)
76 | O=C1C(=Cc2ccccc2O)SC(=S)N1CCCN1CCOCC1 | 14.5% (inactive)
77 | O=C(CCCN1C(=O)/C(=C/c2ccccc2Cl)SC1=S)NCCCN1CCOCC1 | 12.8% (inactive)
78 | CCN(CC)C(=S)Nc1ccc2nc3n(c(=O)c2c1)CCCCC3 | 3.47% (inactive)
79 | O=C(O)c1ccccc1C(=O)Nc1ccccn1 | 3.57% (inactive)
80 | O=C(Nc1ccccn1)c1cc2ccccc2cc1O | 6.04% (inactive)
81 | OCCSc1c(F)c(SCCO)c(SCCO)c(F)c1SCCO | -1.8% (inactive)
82 | Cn1c(=O)[nH]c(=O)c2c1nc(NCCc1ccccc1)n2CC(O)COc1ccccc1 (stereo unspecified) | 4.54% (inactive)
83 | CCOC(=O)C1(CCOC)CCN(C/C=C/c2ccccc2OC)CC1 | 5.1% (inactive)
84 | COc1ccc(Br)cc1/C=N/NC(=O)CNC(=O)c1cccnc1 | -12.5% (inactive)
85 | COc1cccc(/C=N/NC(=O)CNC(=O)c2cccs2)c1O | 9.63% (inactive)
86 | O=C(CNC(=O)c1cccs1)N/N=C/c1ccccc1[N+](=O)[O-] | 3.27% (inactive)
87 | COc1cccc(/C=N/NC(=O)CNC(=O)c2cccnc2)c1O | 5.08% (inactive)
88 | O=C(CNC(=O)c1ccncc1)N/N=C/c1cc(Br)ccc1O | 3.51% (inactive)
89 | O=C(CNC(=O)c1ccco1)N/N=C/c1ccccc1[N+](=O)[O-] | 16.6% (inactive)
90 | O=C(CNC(=O)c1ccco1)N/N=C/c1cc(Br)ccc1O | 5.36% (inactive)
91 | O=C(N/N=C/c1ccc(O)cc1O)c1ccncc1 | 31.7% (inactive)
